# The whole screen tested about 130,000 compounds, of which about 1,900 (1.5%) were called active. Where a call stands in place of a potency, no number is given. About 5% were inconclusive and are not listed. Calls follow the shape of the dose curve; as a rule, active = well fitted cell-killing curve with a large enough effect; inconclusive = small, poorly fitted or top-dose-only effect; inactive = no such curve, though single readings can be large or run the other way. Many of the other results were omitted from the sample, so actives are more common in it than they were.
# Experiment: qHTS Screen for Compounds that Selectively Target Cancer Cells with p53 Mutations: Cytotoxicity of p53ts Cells at the Nonpermissive Temperature; also: nearly all actives have a fitted effect of over 55% in size
# Conditions: H1299-p53A138V viability at 39C, ATP luminescence, 24 h; series mostly up to 46.1 µM
# Text: NIH Chemical Genomics Center [NCGC] NIH Molecular Libraries Screening Centers Network [MLSCN] MLSCN Grant: 1 X01 MH079844-01 Assay Submitter (PI): Dr. SUN, YI, University of Michigan NCGC Assay Overview: Synthetic Lethal Screen for Compounds to Kill Cancer Cells with p53 Mutation. Tumor suppressor gene p53 serves as a major cellular barrier against tumorigenesis. […] The goal of this screening is to identify small molecule probes that selectively kill cancer cells with mutations in p53. This screening was carried out using two lines of H1299 lung cancer cells. The H1299-p53 A138V line express a temperature sensitive p53 mutant (p53ts) in which the mutant p53 protein (A138V) is in the mutant confirmation when grown at 39C (the nonpermissive temperature) and in the wild type conformation when grown at 32C (the permissive temperature). A H1299-neo line (p53 null) grown at both 39C and 32C were used as counter-screens to filter out false positive associated with temperature shifting. The small molecular compounds that selectively target mutant p53-containing cancer cells were selected as candidate probes for further study. A cytotoxicity assay based on the measurement of ATP contents in cells was used in this screen. Concentration-responses of all the compounds in the library collection were determined in qHTS using the cell lines and temperature conditions as above.
# NCGC Assay Protocol Summary: Both the H1299-p53A138V and H1299-neo cell lines were provided by Dr.Yi Sun, a PI at the University Michigan. The cells were maintained and cultured at 37C. The resuspended frozen cells were used to plate the cells in the 1536-well assay plates at a density of 600 cells per well in 5 ul medium. The assay plates with the cells were incubated at 37C for 16 to 30 hours before the experiments. The library compounds in DMSO solution were added to the cells in assay plates and incubated 24 hours at 39C (for mutant p53 conformation) or 32C (for normal p53 conformation as control). An ATP_lite assay kit (PerkinElmer) was used to determine the cell viability. Tomaxifen (100uM) was used as the positive control for cell killing. Data were normalized to the controls for basal activity (DMSO only) and 100% killing (100uM tamoxifen). AC50 values were determined from concentration-response data modeled with the standard Hill equation. P53 assay protocol: 1. Reagent; 5 uL H1299-p53A138V or H1299-neo cell cells/well 2. Time; overnight; 37C incubation 3. Compounds; 23 nL; 5.9 nM to 46 uM 4. Controls; 23 nL; Tamoxifen 100 uM 5. Time; 24 hr; 39C incubation 6. Reagent; 3 uL; ATP_Lite reagent 7. Time; 20 min; Room Temperature 8. Detection; Luminescence; Viewlux plate reader Keywords: p53, synthetic lethal, cancer, cell viability, cytotoxicity, H1299 cell line, luminescence, MLSMR, MLSCN, NIH Roadmap, qHTS, NCGC
# Potency is read from the fitted curve at half-maximal effect.
Compound,Potency,"activity change, negative = cell killing"
CCN1C[C@]2(C)CC[C@H](O)[C@@]34[C@@H]5CC6[C@@H](OC)C[C@@](O)([C@@H]5[C@@H]6O)[C@H](C[C@@H]23)[C@H]14,inactive,–
CCN(CC)CCn1ncc2c(N)ncnc21,–,-0.868% [at 9.22 µM] (inactive)
CC(C)(Cc1c[nH]c2ccc(Cl)cc12)NCCOc1ccccc1OCC1CC1,25.1 µM (active),–
C[C@@]12CCC3C(CC[C@@H]4CC(O)CC[C@@]34C)C1CCC2O (stereo not given in full),inactive,–
CC(C)Oc1ccc(NC(=O)c2cc3ccccc3o2)cc1,6.31 µM (active),–
Fc1ccc(C(OCCN2CCN(C/C=C\c3ccccc3)CC2)c2ccc(F)cc2)cc1,31.6 µM (active),–
CC[C@@](O)(C(=O)O)c1cc2n(c(=O)c1CO)Cc1cc3ccccc3nc1-2,–,11.1% [at 9.22 µM] (inactive)
COc1ccc(NC(=O)Nc2cccc3cccnc23)cc1,15.8 µM (active),–
Cc1ccc(-n2c(/C=C/c3cccc(C(F)(F)F)c3)nc3ccccc3c2=O)cc1,inactive,–
CCN(CC)c1ccc(C2C(C(N)=O)=C(C)Nc3nc(SCc4ccccc4)nn32)cc1 (stereo not given),inactive,–
Clc1ccc([C@@H]2C[C@H]3CC[C@@H]2N3)cn1,inactive,–
COc1cc(C(c2c(O)c3ccccc3oc2=O)c2c(C)n(C)n(-c3ccccc3)c2=O)ccc1O (stereo not given),inactive,–
C[C@]12CC[C@H](O)C[C@@H]1CC[C@H]1[C@H]2CC[C@]2(C)C(=O)CC[C@@H]12,inactive,–
CC(C)(c1ccc(OC[C@@H]2CO2)cc1)c1ccc(OC[C@H]2CO2)cc1,12.6 µM (active),–
O=C(N/N=C/c1c(O)n(Cc2ccccc2)c(=O)[nH]c1=O)c1ccccc1,inactive,–
C=CCSSCC=C,inactive,–
CC1=CC(=O)C2=C(C)C[C@H](O)[C@H]3[C@H](C)C(=O)O[C@@H]3C12 (stereo not given in full),inactive,–
CCCCN1C2CCC1CC(OC(c1ccc(F)cc1)c1ccc(F)cc1)C2 (stereo not given),12.6 µM (active),–
CCC(C)C(=O)O[C@@H]1C[C@@]2(C)C(c3ccoc3)OC(=O)CC23OC2(C)O[C@@]14[C@@]1(C)C(CC(=O)OC)C5(C)CC1(O)C(O)(C5OC(=O)C1(C)OC1C)C(OC(C)=O)[C@@]34O2 (stereo not given in full),inactive,–
CN1C2CC3CC1C(O3)C2O (stereo not given),inactive,–

Compound,Potency,"activity change, negative = cell killing"
C[C@@]1([C@@H](NP(=O)(c2ccccc2)c2ccccc2)c2ccccc2)C[C@H]1CCO,inactive,–
Cn1c(O)c(C=NCCN2CCNCC2)c(=O)n(C)c1=O,inactive,–
COc1cc2c(cc1OC)[C@@H]1C(=O)c3ccc(O)c(CC=C(C)C)c3OC1CO2 (stereo not given in full),inactive,–
C/C(=C\C=C/[C@@H](C)C(=O)O)[C@H]1CN[C@H](C(=O)O)[C@@H]1CC(=O)O,inactive,–
CC[C@@H]1CN2CC[C@@H]1C[C@H]2[C@H](O)c1ccnc2ccc(OC)cc12,inactive,–
Cc1nnc(NC(=O)c2cccn(Cc3cccc(F)c3)c2=O)s1,inactive,–
Cc1ccc(N2C(=O)NC(=O)C(CCc3ccncc3)(Cc3cccc(Cl)c3Cl)C2=O)cc1 (stereo not given),inactive,–
CN(C)C(=O)Oc1cc(OC(=O)N(C)C)cc(C(O)CNC(C)(C)C)c1 (stereo not given),inactive,–
CC(=O)OC1C2CCC3C1(CC(O)[C@@]1(O)[C@@H](CC(O)C1(C)C)[C@]3(C)O)C[C@@]2(C)O (stereo not given in full),inactive,–
O=C(Nc1ccc(Cl)cc1C(=O)c1ccccc1)c1cc(Cl)cc(Cl)c1,inactive,–
COc1ccc(C2Oc3c(I)c(OC)cc(OC)c3CC2O)cc1OC (stereo not given),inactive,–
O=C1C2CCN(CC2)C1(CO)CO,inactive,–
Cn1cc(/C=C/c2nc3ccccc3c(=O)n2-c2ccccc2)c2ccccc21,inactive,–
CC(C)(O)/C=C\C(=O)[C@](C)(O)[C@H]1[C@H](O)C[C@]2(C)[C@@H]3CC=C4[C@@H](C=C(O)C(=O)C4(C)C)[C@]3(C)C(=O)C[C@@]12C,–,-1.33% [at 9.22 µM] (inactive)
Clc1ccc(C(c2ccc(Cl)cc2)n2cc[n+](C[C@@H](OCc3ccc(Cl)cc3Cl)c3ccc(Cl)cc3Cl)c2)cc1,15.8 µM (active),–
O=C(NC(c1ccc(Cl)cc1)P(=O)(Oc1ccccc1)Oc1ccccc1)OCc1ccccc1 (stereo not given),inactive,–
NCCc1c[nH]c2ccc(O)cc12,inactive,–
N#Cc1c(Cl)c(Cl)c(Cl)c(C#N)c1Cl,6.31 µM (active),–
Cc1cccc(Cn2cccc(C(=O)Nc3ccc4c(c3)OCCO4)c2=O)c1,inactive,–
c1csc(CN2CC3(CCNCC3)C2)n1,inactive,–
